Screening results deposited in PubChem BioAssay by National Center for Advancing Translational Sciences (NCATS).
SARS PLP yeast – blocks SARS-CoV papain-like protease in a yeast assay; S. cerevisiae expressing SARS-CoV PLpro, growth rescue; Potency, µM (doses to about 32.9 µM), actives largely listed as activators; 0.19% of 330,000 active; AID 485353; calls by dose curve; further: nearly all actives have a fitted effect of over 55% in size
Shiga inhibitor – inhibitors of Shiga toxin in Vero cells. inhibition, % at 38.7 µM. 9.2% of 290,000 active. Vero cells, Shiga toxin protein synthesis inhibition reporter; in the data active means inhibition mostly above about 28%, no sharp cut-off; inactive means mostly below about 43%
TbPYK inhibitor – inhibitors of Trypanosoma brucei pyruvate kinase | Q57TT1 | TbPYK enzyme, Kinase-Glo Plus ATP luminescence, 45 min | Potency, µM (series often up to 76.8 µM), hits mostly inhibitors | 0.12% of 410,000 active; further: nearly all actives have a fitted effect of over 50% in size
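TbPYK + substrate in 50 mM TEA pH 7.2, 100 mM KCl, 10 mM MgCl2, 0.05% BSA, 0.01% Tween-20; cpd pinned; ADP 130 uM final; 45 min RT; Kinase-Glo Plus 10 min; luminescence endpoint.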
Cycloheximide cs – affects cycloheximide protein synthesis inhibition readout, counter-screen; cell reporter, cycloheximide protein synthesis inhibition counterscreen; max response, %; 12% of 300,000 active; in the data active means max response mostly above about 13%, no sharp cut-off; inactive means mostly below about 14%; further: read at 38.3 µM for the half of the compounds with a filed dose
NS1 inh – inhibitors of influenza NS1 protein function. Potency, µM (series often up to 46.1 µM). 0.4% of 270,000 active; calls by dose curve; further: actives are rising curves; nearly all actives have a fitted effect of over 50% in size
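OD600 was taken as the measure of yeast growth restored by compound in an NS1-expressing S. cerevisiae strain. Cells had been washed out of glucose medium and diluted 1:100 into galactose -URA medium, pH 6.0.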
LmPK inhibitor – LmPK (Leishmania mexicana) enzyme inhibition | purified LmPK, Kinase-Glo ATP luminescence, 1 h | Potency, µM (series often up to 57.5 µM), hits mostly inhibitors | 0.37% of 290,000 active
Target sequence (Q27686 whole entry, looked up): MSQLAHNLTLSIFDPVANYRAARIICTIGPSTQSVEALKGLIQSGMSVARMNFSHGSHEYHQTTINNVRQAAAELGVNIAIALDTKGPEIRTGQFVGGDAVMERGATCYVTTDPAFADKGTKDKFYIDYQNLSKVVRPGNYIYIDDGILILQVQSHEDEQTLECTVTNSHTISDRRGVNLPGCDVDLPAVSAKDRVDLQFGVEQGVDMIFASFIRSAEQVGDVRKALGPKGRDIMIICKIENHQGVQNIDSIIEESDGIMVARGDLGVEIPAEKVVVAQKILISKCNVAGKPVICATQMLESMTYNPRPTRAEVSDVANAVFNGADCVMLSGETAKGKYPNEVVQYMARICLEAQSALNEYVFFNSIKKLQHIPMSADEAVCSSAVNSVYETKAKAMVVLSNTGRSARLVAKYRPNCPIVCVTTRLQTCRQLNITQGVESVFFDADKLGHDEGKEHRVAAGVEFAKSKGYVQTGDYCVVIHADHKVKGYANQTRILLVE
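qHTS format; LmPK 0.1 nM; substrates PEP 0.5 mM and ADP 0.1 mM. One-hour room-temperature incubation, then coupled luciferase luminescence; 0.5 nM enzyme wells mark activation.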
Large screens that a line does not name were inactive. This is one part of a sample in which hits are shown more often than they occur. Unless noted, the call rests on the fitted dose curve; in most records, active means well fitted curve in the direction sought with a large enough effect; inconclusive means small, poorly fitted or top-dose-only effect, or another doubt; inactive means no such curve, though single readings can be large; an effect the other way counts as inactive or inconclusive.

CC(C)Oc1ccccc1/C=N/NC(=O)c1ccccc1Cl	Cycloheximide cs 12.0
O=C(CCCc1ccccc1)NCCCc1ccccc1	none
C[C@H](CO)N1C[C@H](C)[C@@H](CN(C)S(=O)(=O)c2ccc(-c3ccccc3)cc2)OCc2cn(nn2)CCCC1=O	none (no result: SARS PLP yeast, Shiga inhibitor, Cycloheximide cs, NS1 inh, LmPK inhibitor)
C=CC1CN2CCC1CC2[C@@H](O)c1ccnc2ccc(OC)cc12 (some centres not stated)	none (no result: SARS PLP yeast, NS1 inh, LmPK inhibitor)
O=c1[nH]c(SCc2c(F)cccc2Cl)nc2c1CCCC2	none (no result: SARS PLP yeast, Shiga inhibitor, Cycloheximide cs, NS1 inh, LmPK inhibitor)
COc1ccc(N2CCC(CNC(=O)Nc3cccc(OC)c3)C2)cc1 (configuration not stated)	none
N/C(=N\OC(=O)COc1ccc(Cl)cc1)c1ccc(Cl)cc1	none
COc1ccc2oc(=Nc3ccc(C(=O)O)cc3)c(C(=O)NCc3ccco3)cc2c1	none (no result: NS1 inh)
CCCCc1c(O)nc(SCC(=O)N2CCOCC2)n(-c2ccccc2OC)c1=O	none
COc1ccc(-c2cc(C(=O)Nc3cccc(Cl)c3)no2)cc1	Shiga inhibitor 85, Cycloheximide cs 42
COC(=O)c1ccc(N=NNc2ccccc2)cc1	Shiga inhibitor 131, Cycloheximide cs 53
CCOc1ccc(Nc2oc(-c3ccc(Cl)cc3)nc2C#N)cc1	Cycloheximide cs 9.8
CCOc1ccc(CCNC(=O)CCCc2nnc3n(CC(C)C)c(=O)c4sccc4n23)cc1	none (no result: SARS PLP yeast, Shiga inhibitor, Cycloheximide cs, NS1 inh, LmPK inhibitor)
COc1ccc(NC(=O)CN(C)S(=O)(=O)c2ccc(Br)s2)cc1	none
CC(C)COc1ccc(C(=O)Nc2scc(-c3ccc(Br)cc3)c2C(=O)OC(C)C)cc1	none (no result: SARS PLP yeast, Shiga inhibitor, Cycloheximide cs, NS1 inh, LmPK inhibitor)
COc1cc(/C=C/C(=O)c2ccc(C)cc2)ccc1OCC#N	Shiga inhibitor 107, Cycloheximide cs 81
CCOC(=O)c1cc2c(nc1N)CC(C)(CC)OC2 (configuration not stated)	Shiga inhibitor 116.5, Cycloheximide cs 48.6
Cc1ccc(NC(=O)COC(=O)C2=COCCO2)c([N+](=O)[O-])c1	Cycloheximide cs 26.1
COc1ccc(-c2nc(CSCC(=O)N3CCN(c4ccc(F)cc4)CC3)c(C)o2)cc1	none (no result: SARS PLP yeast, Shiga inhibitor, Cycloheximide cs, NS1 inh, LmPK inhibitor)
CC(=O)C1=C(C)NC(SCC(=O)Nc2nc3ccccc3s2)=C(C#N)C1c1ccc(Cl)cc1 (configuration not stated)	Cycloheximide cs 22, NS1 inh inconclusive
c1coc(-c2ccnc(-c3ccncc3)n2)c1	none
O=C1c2ccccc2NC(c2ccccc2Cl)N1N=C1CCCCCC1 (configuration not stated)	Shiga inhibitor 89, Cycloheximide cs 37
O=C(Nc1ccc2oc(-c3ccccc3Cl)nc2c1)c1ncn[nH]1	Shiga inhibitor 113, Cycloheximide cs 43
O=c1/c(=C\c2cccn2-c2ccccc2)sc2nc3ccccc3n12	Shiga inhibitor 28.2
COc1ccc(S(=O)(=O)N(C)CC(=O)NCCCN2CCOCC2)cc1C	none (no result: SARS PLP yeast, Shiga inhibitor, Cycloheximide cs, NS1 inh, LmPK inhibitor)
Cc1ccnc(NC(=O)c2cccc(NC(=O)Cc3ccccc3)c2)c1	Cycloheximide cs 15
COc1ccccc1C(=O)n1nc(-c2ccccc2)nc1NCc1ccc(Cl)cc1	none (no result: SARS PLP yeast, Shiga inhibitor, Cycloheximide cs, NS1 inh, LmPK inhibitor)
COc1ccc(-c2csc(NC(=O)Cc3ccccc3F)n2)c(OC)c1	Cycloheximide cs 14
CC(C)NC(=O)c1ccc(C(C)C)cc1	Cycloheximide cs 18
c1ccc(CCNCC2COc3ccccc3O2)cc1 (configuration not stated)	Shiga inhibitor 28, Cycloheximide cs 19
Cc1cc(C(=O)COC(=O)c2cc(O)c3ccccc3c2O)c(C)n1CC1CCCO1 (configuration not stated)	TbPYK inhibitor inconclusive, Cycloheximide cs 14 (no result: NS1 inh)
CCOc1ccccc1OCC(=O)Nc1cc(C)on1	none (no result: Shiga inhibitor, Cycloheximide cs, NS1 inh, LmPK inhibitor)
Cc1ccc(NC(=O)c2cn(-c3cccc(C)n3)cn2)cc1	Shiga inhibitor 90, Cycloheximide cs 39
Clc1ccc(-n2nnc(-c3cccnc3)n2)cc1Cl	Shiga inhibitor 41, Cycloheximide cs 41
Cc1ccc(CSc2nnc(-c3cccs3)n2C)cc1	none
Cc1cc(C(=O)NCCC2=CCCCC2)no1	Shiga inhibitor 91, Cycloheximide cs 45
c1ccc2sc(NCC3CCCO3)nc2c1 (configuration not stated)	Shiga inhibitor 133.9, Cycloheximide cs 38.4, LmPK inhibitor inconclusive (no result: NS1 inh)
Cc1ccc(OCC(=O)N(Cc2ccc(Cl)cc2)Cc2ccco2)cc1C	none (no result: SARS PLP yeast, Shiga inhibitor, Cycloheximide cs, NS1 inh, LmPK inhibitor)
Clc1cccc(CNc2ncnc3c2nc2n3CCCC2)c1	none (no result: SARS PLP yeast, Shiga inhibitor, Cycloheximide cs, NS1 inh, LmPK inhibitor)
COc1ccccc1NC(=O)CCn1nc(-c2ccccc2OC)c2c(C)cc(C)nc21	none (no result: SARS PLP yeast, Shiga inhibitor, Cycloheximide cs, NS1 inh, LmPK inhibitor)
COc1ccc2oc(C(=O)Nc3nc4ccccc4[nH]3)c(C)c2c1	Shiga inhibitor 70, Cycloheximide cs 57
